High-throughput results: PubChem BioAssay, several laboratories
An excerpt weighted towards active compounds, which were near 3.4% of everything screened.
HIF-2a inh = HIF-2a inhibition | inhibition, % at 18.8 µM | AID 624352 | 360,000 compounds, 0.72% hits | 786-0 RCC cells HIF-2a reporter, luciferase luminescence, overnight;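 active = inhibition of the luminescence signal of 40% or more relative to plate controls, in a single-dose primary screen at 18.75 µM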
LMP1 NFkB inh = inhibitors of Epstein-Barr LMP1-induced NF-kappaB reporter; LMP1-induced NF-kappaB luciferase reporter cells, luminescence; inhibition, % at 12.5 µM; 350,000 compounds, 0.69% hits; in the data active = inhibition above about 41%;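 also: 0% = neutral control wells and 100% = reference inhibitor control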
TWEAK Fn14 block = inhibitors of TWEAK-Fn14 interaction signaling; TWEAK-stimulated Fn14 reporter cells, luciferase luminescence, 8 h; inhibition, % at 10 µM; 360,000 compounds, 2% hits; in the data active = inhibition above about 50%
TROY signal inh = blocks TROY-dependent signaling in reporter cells. Q293 LMP1-TROYcd NF-kB luciferase reporter, 4 h. inhibition, % at 10 µM. 360,000 compounds, 0.98% hits;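 active = compounds whose plate-normalised and pattern-corrected inhibition of the luciferase reporter signal at the single screening dose is 50% or more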
Shn3 3UTR inh = inhibitors of Schnurri-3 3'UTR reporter in osteoblasts; Clone20 osteoblast Shn3 3'UTR firefly luciferase, 24 h; inhibition, % at 12.5 µM; 360,000 compounds, 0.52% hits;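 active = mean inhibition of at least 75% with every replicate also reaching 75%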;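 also: 0% = median of neutral control wells and 100% = pilot-screen positive control compound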
TRPM1 prom inh = MITF TRPM1 promoter inhibition in SK-MEL-5 cells; SK-MEL-5 TRPM1 promoter luciferase, 24 h; 330,000 compounds, 0.83% hits; inhibition, % at 12.5 µM;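 active = mean inhibition across replicates of 60% or more, whatever share of single replicates reaches that level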
Mdm2-MdmX confirm = Mdm2/MdmX (human) interaction inhibition, confirmed; shares compounds with HIF-2a inh; SaOS-2 split-luciferase Mdm2/MdmX complementation, luminescence; inhibition, % at 8 µM; 740 compounds, 99% hits; AID 504601;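 active = mean inhibition of the luminescence signal across two replicates at or above 26 percent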
HIF-2a inh conf = confirmation of HIF-2a inhibitors; shares compounds with HIF-2a inh; 786-0 RCC cells, HIF-2a luciferase reporter luminescence, overnight; inhibition, % at 18.8 µM; 1,800 compounds, 56% hits; AID 651580;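 active = mean inhibition across four replicates of at least 40 percent at the single tested concentration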
HIF-1a counter = HIF-1a inhibition counter-screen for HIF-2a hits | shares compounds with HIF-2a inh | MiaPaCa-2 HIF-1a luciferase reporter, desferoxamine, overnight | inhibition, % at 18.8 µM | 1,800 compounds, 72% hits | AID 651589;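 active = mean inhibition of the reporter signal across four replicates at the single tested dose of 50% or more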
* hit, by the source's call; ? = inconclusive; · = no result given; ! = not confirmed by another sample.

SMILES	HIF-2a inh	LMP1 NFkB inh	TWEAK Fn14 block	TROY signal inh	Shn3 3UTR inh	TRPM1 prom inh	HIF-2a inh conf	HIF-1a counter	others
Cc1ccc(C(=O)C2C(=O)C3CCC2C3)cc1 (stereo not drawn)	46*	·	63*	-19	-14	·	2	10
COc1ccc(/C=C/C(=O)c2ccc([N+](=O)[O-])o2)cc1OC	·	·	·	·	·	·	·	·	Mdm2-MdmX confirm=99*
COc1ccc2oc(C(=O)OCC(=O)NCCc3ccccc3)c(C)c2c1	-11	-5	-7	-2	-5	-5	·	·
CS(=O)c1nc(-c2ccc(Br)cc2)cc(-c2ccccc2)c1C#N (stereo not drawn)	88*	13	56*	74*	76	78*	21	98*
O=[N+]([O-])c1ccc(C[n+]2cccc3c4ccccc4ccc32)cc1	12	-3	12	6	15	24	·	·
COc1ccc(OC(=O)C(C)N2C(=O)c3ccccc3C2=O)cc1 (stereo not drawn)	17	8	3	-9	-10	-7	·	·
CC(C)[C@H](N)C(=O)N[C@H]1CCC2C3CC=C4C[C@@H](O)CC[C@]4(C)C3CC[C@@]21C (stereo partly drawn)	55*	-26	-46	-27	20	·	2	90*
Cc1ccc(NC(=O)/C=C/c2ccc([N+](=O)[O-])s2)c(C)c1	79*	84*	91*	4	94*	109*	-23	100*
COc1cc(OC)cc(-c2nnc(Nc3nc4c(F)cccc4s3)o2)c1	72*	1	0	-2	18	7	85*	-23
CCOc1cccc(/C=N/Nc2ccc(S(=O)(=O)N(CC)CC)cn2)c1O	26	57*	-11	8	?	50	·	·	Mdm2-MdmX confirm=91*
COc1cccc(/C=C/C(=O)NNC(=O)c2ccco2)c1OC	-126	-4	12	-21	-100	-41	·	·
CC(C)(C)NC(=O)CSc1ncnc2c1nnn2Cc1ccccc1Cl	48*	0	21	29	-20	11	22	15
Cc1ccc(OCCNC(=O)CNC(=O)c2ccc(Cl)c([N+](=O)[O-])c2)cc1	14	3	-1	20	-7	15	·	·
COc1ccc(-c2cccc(NC(=O)c3ccco3)c2)nn1	-5	4	4	-9	7	0	·	·
Cc1ccccc1CS(=O)(=O)c1nnc([C@H](CC(C)C)NC(=O)OC(C)(C)C)o1	69*	4	22	32	?	84*	14	-5
FC(F)(F)c1nnc(-c2ccccc2)nc1Sc1ccccc1	78*	2	25	19	38	20	19	67*
O=C(COC(=O)c1ccc[nH]c1=O)Nc1cc(S(=O)(=O)N2CCCCCC2)ccc1Cl	8	-3	-1	1	-21	-6	·	·
COc1cccc(NC(=O)CCCCCN2C(=O)[C@@H]3Cc4ccccc4CN3C2=O)c1	-4	-2	-5	-15	14	8	·	·
O=c1[nH][nH]c2cc([N+](=O)[O-])ccc12	-18	8	0	-4	6	3	·	·
CN1CCN(c2ccc(NC(=O)COc3ccccc3[N+](=O)[O-])cc2)CC1	-13	-6	-17	-9	11	7	·	·
COc1ccc(NC(=O)Cc2nnc(SCC(=O)NC3CCCCC3C)n2C)cc1 (stereo not drawn)	10	1	-7	-18	20	21	·	·
CC(C)COc1ccc(C(=S)N2CCCC2)cc1	57*	5	21	-40	-1	-10	58*	-7
O=C(Nc1cccc(-c2ccc(N3CCCCC3)nn2)c1)C(F)(F)F	74*	55*	97*	72*	82	62*	88*	73*
O=C(NC1CC1)c1ccccc1	16	11	0	-6	0	·	·	·
CN(C)CC(=O)c1ccc(-c2ccccc2)cc1	29	4	14	-10	-21	-7	·	·
SMILES	HIF-2a inh	LMP1 NFkB inh	TWEAK Fn14 block	TROY signal inh	Shn3 3UTR inh	TRPM1 prom inh	HIF-2a inh conf	HIF-1a counter	others
Cc1nc(Sc2nnnn2C)c2c3c(sc2n1)CCC3	55*	48*	78*	23	25	87*	28	-9
CC(C)(C)c1cc(CCC(=O)NCCc2ccccn2)cc(C(C)(C)C)c1O	2	-11	9	-18	11	-2	·	·
CS(=O)(=O)c1ccc(C(=O)OCC(=O)NCc2cccs2)cc1[N+](=O)[O-]	83*	-1	92*	24	97*	85*	24	4
COc1ccc(NC(=O)c2nn(C)c3c2CS(=O)(=O)c2ccccc2-3)cc1	4	-3	2	2	0	-1	·	·
CN(C)CC(C)(C)CNS(=O)(=O)c1cccc2nsnc12	19	8	19	8	12	5	·	·
COc1cccc(C2=Cc3ccc(F)cc3C(CC(C)=O)N2c2ccc(-c3cncnc3)cc2)c1 (stereo not drawn)	24	·	-17	-12	·	·	·	·
Cc1cc(N(C)C)ccc1N=Nc1ccc(N)cc1	-230	-13	28	-56	·	-34	·	·
O=C(C#Cc1ccccc1)c1ccco1	40*	24	94*	58*	95*	99*	90*	103*	Mdm2-MdmX confirm=103*
Cc1ccc(NC2=C/C(=N\S(=O)(=O)c3cccs3)c3ccccc3C2=O)c(C)c1	71*	95*	95*	69*	98*	105*	·	·	Mdm2-MdmX confirm=101*
O=C(O)C(=Cc1cccc([N+](=O)[O-])c1)c1ccccc1	10	-4	-19	7	-14	·	·	·
Cc1c(Cl)ccc(S(=O)(=O)N2CCN(C)CC2)c1Cl	15	6	-42	-6	-28	·	·	·
CC1(C)Cc2c(sc(NC(=O)COc3cccc4ccccc34)c2C#N)C(C)(C)N1	49*	-63	-52	1	14	37	6	53*	Mdm2-MdmX confirm=103*
O=C(O)c1ccc(-c2nc(-c3ccccc3)c(-c3cccs3)[nH]2)cc1	19	4	-8	-16	14	3	·	·
Cc1cc(C)cc(OCC(=O)NCC2CCCO2)c1 (stereo not drawn)	52*	20	89*	73*	51	9	69*	70*
